Whole data set: some 16,000 sequences, median “rpm ratio (pull-down/input)” near 0.94, cut for the highest 2% near 1.7. Only a selection was taken, and the highest values are over-represented in it overall.
Biological target: T1, MBP-FoxP1dN (Mus musculus, UniProt P58462 326-579)
T1 sequence: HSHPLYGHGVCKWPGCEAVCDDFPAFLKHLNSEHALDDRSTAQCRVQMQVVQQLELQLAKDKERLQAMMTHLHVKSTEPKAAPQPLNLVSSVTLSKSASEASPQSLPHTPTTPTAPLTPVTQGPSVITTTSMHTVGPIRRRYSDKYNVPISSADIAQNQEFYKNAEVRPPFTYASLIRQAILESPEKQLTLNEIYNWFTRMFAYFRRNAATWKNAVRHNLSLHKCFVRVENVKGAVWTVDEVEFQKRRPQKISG
Assay: PD-seq (MBP pull-down with sequencing); 20 mM Tris-HCl pH 7.5, 100 mM NaCl, 1.5 mM MgCl2, 0.4 uM protein, 0.1 uM dsDNA library, 30 min, room temperature, amylose pull-down; high values mean tight binding
Conditions: protein: recombinant; tags: His6-MBP; chain copies: 2; dsDNA, one strand shown
Summary of the method: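 In Tris pH 7.5 buffer with NaCl and MgCl2, 0.4 µM His6-MBP-tagged mouse FoxP3 or FoxP1 fragment lacking the N-terminus, from E. coli, met 0.1 µM Klenow-filled double-stranded degenerate DNA library for 30 min at room temperature. Three washes on amylose resin followed capture of the complexes, then proteinase K release of DNA, PCR barcoding and Illumina sequencing. Binding is taken as pooled-replicate reads-per-million enrichment of pull-down relative to input.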

Row | Sequence | binding signal
1 | GATGATTGTTCTCCCAGCTGATGAATTCACTCCCTCGAGTAAACAAATTTTCCTAATCTTTCTGTTCAAGCGCCATCTAC | 0.792 RPM ratio (pull-down/input)
2 | GATGATTGTTCTCCCAGCTGATGAATTATATTAATCGAGTAAACAAATTTTCCTAATCTTTCTGTTCAAGCGCCATCTAC | 1.1 RPM ratio (pull-down/input)
3 | GATGATTGTTCTCCCAGCTGATGAATTCACCACATCGAGTAAACAAATTTTCCTAATCTTTCTGTTCAAGCGCCATCTAC | 1.12 RPM ratio (pull-down/input)
4 | GATGATTGTTCTCCCAGCTGATGAATTTAGGCTATCGAGTAAACAAATTTTCCTAATCTTTCTGTTCAAGCGCCATCTAC | 0.955 RPM ratio (pull-down/input)
5 | GATGATTGTTCTCCCAGCTGATGAATTCTACACATCGAGTAAACAAATTTTCCTAATCTTTCTGTTCAAGCGCCATCTAC | 1.06 RPM ratio (pull-down/input)
6 | GATGATTGTTCTCCCAGCTGATGAATTTCTGTACTCGAGTAAACAAATTTTCCTAATCTTTCTGTTCAAGCGCCATCTAC | 0.909 RPM ratio (pull-down/input)
7 | GATGATTGTTCTCCCAGCTGATGAATTTTGTTAGTCGAGTAAACAAATTTTCCTAATCTTTCTGTTCAAGCGCCATCTAC | 1.82 RPM ratio (pull-down/input)
8 | GATGATTGTTCTCCCAGCTGATGAATTATATTGTTCGAGTAAACAAATTTTCCTAATCTTTCTGTTCAAGCGCCATCTAC | 2.08 RPM ratio (pull-down/input)
9 | GATGATTGTTCTCCCAGCTGATGAATTTTCTATTTCGAGTAAACAAATTTTCCTAATCTTTCTGTTCAAGCGCCATCTAC | 0.975 RPM ratio (pull-down/input)
10 | GATGATTGTTCTCCCAGCTGATGAATTGTATCTGTCGAGTAAACAAATTTTCCTAATCTTTCTGTTCAAGCGCCATCTAC | 1.08 RPM ratio (pull-down/input)
11 | GATGATTGTTCTCCCAGCTGATGAATTGTGTACTTCGAGTAAACAAATTTTCCTAATCTTTCTGTTCAAGCGCCATCTAC | 1.84 RPM ratio (pull-down/input)
12 | GATGATTGTTCTCCCAGCTGATGAATTCACCTACTCGAGTAAACAAATTTTCCTAATCTTTCTGTTCAAGCGCCATCTAC | 0.921 RPM ratio (pull-down/input)
13 | GATGATTGTTCTCCCAGCTGATGAATTTATTCTGTCGAGTAAACAAATTTTCCTAATCTTTCTGTTCAAGCGCCATCTAC | 1.12 RPM ratio (pull-down/input)
14 | GATGATTGTTCTCCCAGCTGATGAATTAACACATTCGAGTAAACAAATTTTCCTAATCTTTCTGTTCAAGCGCCATCTAC | 1.18 RPM ratio (pull-down/input)
15 | GATGATTGTTCTCCCAGCTGATGAATTGTAAATATCGAGTAAACAAATTTTCCTAATCTTTCTGTTCAAGCGCCATCTAC | 2.72 RPM ratio (pull-down/input)
16 | GATGATTGTTCTCCCAGCTGATGAATTGTTTTTTTCGAGTAAACAAATTTTCCTAATCTTTCTGTTCAAGCGCCATCTAC | 2.25 RPM ratio (pull-down/input)
17 | GATGATTGTTCTCCCAGCTGATGAATTCATCGTCTCGAGTAAACAAATTTTCCTAATCTTTCTGTTCAAGCGCCATCTAC | 0.784 RPM ratio (pull-down/input)
18 | GATGATTGTTCTCCCAGCTGATGAATTCTGGACATCGAGTAAACAAATTTTCCTAATCTTTCTGTTCAAGCGCCATCTAC | 0.937 RPM ratio (pull-down/input)
19 | GATGATTGTTCTCCCAGCTGATGAATTGATGTGTTCGAGTAAACAAATTTTCCTAATCTTTCTGTTCAAGCGCCATCTAC | 1.5 RPM ratio (pull-down/input)
20 | GATGATTGTTCTCCCAGCTGATGAATTCAAAACATCGAGTAAACAAATTTTCCTAATCTTTCTGTTCAAGCGCCATCTAC | 1.99 RPM ratio (pull-down/input)
21 | GATGATTGTTCTCCCAGCTGATGAATTTGTTGCATCGAGTAAACAAATTTTCCTAATCTTTCTGTTCAAGCGCCATCTAC | 1.84 RPM ratio (pull-down/input)
22 | GATGATTGTTCTCCCAGCTGATGAATTCACGACCTCGAGTAAACAAATTTTCCTAATCTTTCTGTTCAAGCGCCATCTAC | 0.767 RPM ratio (pull-down/input)
23 | GATGATTGTTCTCCCAGCTGATGAATTAGTGAGATCGAGTAAACAAATTTTCCTAATCTTTCTGTTCAAGCGCCATCTAC | 0.857 RPM ratio (pull-down/input)

Row | Sequence | binding signal
24 | GATGATTGTTCTCCCAGCTGATGAATTAGTAATTTCGAGTAAACAAATTTTCCTAATCTTTCTGTTCAAGCGCCATCTAC | 1.07 RPM ratio (pull-down/input)
25 | GATGATTGTTCTCCCAGCTGATGAATTTTTATCATCGAGTAAACAAATTTTCCTAATCTTTCTGTTCAAGCGCCATCTAC | 1.36 RPM ratio (pull-down/input)
26 | GATGATTGTTCTCCCAGCTGATGAATTCGCCGATTCGAGTAAACAAATTTTCCTAATCTTTCTGTTCAAGCGCCATCTAC | 0.86 RPM ratio (pull-down/input)
27 | GATGATTGTTCTCCCAGCTGATGAATTTTCTGGCTCGAGTAAACAAATTTTCCTAATCTTTCTGTTCAAGCGCCATCTAC | 0.777 RPM ratio (pull-down/input)
28 | GATGATTGTTCTCCCAGCTGATGAATTTTGCATTTCGAGTAAACAAATTTTCCTAATCTTTCTGTTCAAGCGCCATCTAC | 1.29 RPM ratio (pull-down/input)
29 | GATGATTGTTCTCCCAGCTGATGAATTCTATCTGTCGAGTAAACAAATTTTCCTAATCTTTCTGTTCAAGCGCCATCTAC | 0.875 RPM ratio (pull-down/input)
30 | GATGATTGTTCTCCCAGCTGATGAATTAAAAACATCGAGTAAACAAATTTTCCTAATCTTTCTGTTCAAGCGCCATCTAC | 2.08 RPM ratio (pull-down/input)
31 | GATGATTGTTCTCCCAGCTGATGAATTTTTTATATCGAGTAAACAAATTTTCCTAATCTTTCTGTTCAAGCGCCATCTAC | 1.08 RPM ratio (pull-down/input)
32 | GATGATTGTTCTCCCAGCTGATGAATTACAAAATTCGAGTAAACAAATTTTCCTAATCTTTCTGTTCAAGCGCCATCTAC | 1.37 RPM ratio (pull-down/input)
33 | GATGATTGTTCTCCCAGCTGATGAATTGCGTACGTCGAGTAAACAAATTTTCCTAATCTTTCTGTTCAAGCGCCATCTAC | 1.1 RPM ratio (pull-down/input)
34 | GATGATTGTTCTCCCAGCTGATGAATTGTTGACTTCGAGTAAACAAATTTTCCTAATCTTTCTGTTCAAGCGCCATCTAC | 2.11 RPM ratio (pull-down/input)
35 | GATGATTGTTCTCCCAGCTGATGAATTATTGCTGTCGAGTAAACAAATTTTCCTAATCTTTCTGTTCAAGCGCCATCTAC | 1.67 RPM ratio (pull-down/input)
36 | GATGATTGTTCTCCCAGCTGATGAATTAAAGGTTTCGAGTAAACAAATTTTCCTAATCTTTCTGTTCAAGCGCCATCTAC | 0.867 RPM ratio (pull-down/input)
37 | GATGATTGTTCTCCCAGCTGATGAATTTTCGCGATCGAGTAAACAAATTTTCCTAATCTTTCTGTTCAAGCGCCATCTAC | 0.884 RPM ratio (pull-down/input)
38 | GATGATTGTTCTCCCAGCTGATGAATTTAGATGATCGAGTAAACAAATTTTCCTAATCTTTCTGTTCAAGCGCCATCTAC | 1.11 RPM ratio (pull-down/input)
39 | GATGATTGTTCTCCCAGCTGATGAATTTATCTCCTCGAGTAAACAAATTTTCCTAATCTTTCTGTTCAAGCGCCATCTAC | 1.08 RPM ratio (pull-down/input)
40 | GATGATTGTTCTCCCAGCTGATGAATTTTGATATTCGAGTAAACAAATTTTCCTAATCTTTCTGTTCAAGCGCCATCTAC | 1.19 RPM ratio (pull-down/input)
41 | GATGATTGTTCTCCCAGCTGATGAATTGTTCGAGTCGAGTAAACAAATTTTCCTAATCTTTCTGTTCAAGCGCCATCTAC | 1.05 RPM ratio (pull-down/input)
42 | GATGATTGTTCTCCCAGCTGATGAATTCACCGGTTCGAGTAAACAAATTTTCCTAATCTTTCTGTTCAAGCGCCATCTAC | 0.877 RPM ratio (pull-down/input)
43 | GATGATTGTTCTCCCAGCTGATGAATTGTATATTTCGAGTAAACAAATTTTCCTAATCTTTCTGTTCAAGCGCCATCTAC | 1.52 RPM ratio (pull-down/input)
44 | GATGATTGTTCTCCCAGCTGATGAATTACCGTGCTCGAGTAAACAAATTTTCCTAATCTTTCTGTTCAAGCGCCATCTAC | 0.964 RPM ratio (pull-down/input)
45 | GATGATTGTTCTCCCAGCTGATGAATTACATAAATCGAGTAAACAAATTTTCCTAATCTTTCTGTTCAAGCGCCATCTAC | 1.64 RPM ratio (pull-down/input)

Reference: article PMC12820563, “FoxP3 forms a head-to-head dimer in vivo and stabilizes its multimerization on adjacent microsatellites”
